Here are results for 27 compounds from the supplement of paper PMC12067926.

A number with no mark means an inactive call.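 Rule for the calls: active = growth AUC significantly below the DMSO wells by Dunnett test; inactive = the rest.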

In the test the test system is Carnobacterium 1 (Carnobacterium gallinarum). Put plainly: relative growth (AUC of 72 h growth curve relative to DMSO control, dAUC) (ratio); higher = more growth (less inhibition), active = hit call of the paper. Conditions: 20 µM. On the procedure: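 Environmental bacterial isolates (Iceland stream sediment and Silwood Park soil) and whole stream-sediment communities were grown in LB from a 1:100 dilution with each pesticide at 20 µM (1% DMSO). A600 was read hourly for 72 h and the area under a spline-fitted growth curve (AUC) was computed. dAUC is the mean AUC of 3 biological replicates divided by the mean AUC of the DMSO controls. Significance was tested by Dunnett's test against the DMSO control.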
As to `CC(C)N(C)S(=O)(=O)NC(=O)c1cc(-n2c(=O)cc(C(F)(F)F)n(C)c2=O)c(F)cc1Cl`, the relative growth is 1.22.
The result for `COCC(C)N(C(=O)CCl)c1c(C)csc1C` (configuration not stated) reads 0.859.
The figure for `O=C(O)c1nc(Cl)ccc1Cl` is 0.925; for `N#CCNC(=O)c1cnccc1C(F)(F)F` it is 1.06.
The result for `O=C(NC(=O)c1c(F)cccc1F)Nc1ccc(OC(F)(F)C(F)OC(F)(F)F)c(Cl)c1` (configuration not stated) reads 0.745.
For the compound `CCCCC(C#N)(Cn1cncn1)c1ccc(Cl)cc1` (configuration not stated), the relative growth was 0.998.
The figure for `O=C1C=C(N(Cc2ccc(Cl)nc2)CC(F)F)CO1` is 1.06; for `Cc1ccc(/N=C/N(C)/C=N/c2ccc(C)cc2C)c(C)c1` it is 1.24; for `CCCN(CCOc1c(Cl)cc(Cl)cc1Cl)C(=O)n1ccnc1` it is 1.08.
The result for `CC1COC(Cn2cncn2)(c2ccc(Oc3ccc(Cl)cc3)cc2Cl)O1` (configuration not stated) reads 1.19; that for `O=C(NCCc1ncc(C(F)(F)F)cc1Cl)c1ccccc1C(F)(F)F`, 0.905; that for `CC1(C)C(C=C(Cl)Cl)C1C(=O)OC(C#N)c1cccc(Oc2ccccc2)c1` (configuration not stated), 1.32.
The result for `C[N+]1(C)CCCCC1` reads 1.2; that for `O=C(O)COc1ccc(Cl)cc1Cl`, 1.06.
As for `COC(=O)Nc1nc2ccccc2[nH]1`, the relative growth was 1.1.
The result for `CC[C@H](C)C1O[C@]2(C=C[C@@H]1C)C[C@@H]1C[C@@H](C/C=C(\C)[C@@H](O[C@H]3C[C@H](OC)[C@@H](O[C@H]4C[C@H](OC)[C@H](NC)[C@H](C)O4)[C@H](C)O3)[C@@H](C)/C=C/C=C3\CO[C@@H]4[C@H](O)C(C)=C[C@@H](C(=O)O1)[C@]34O)O2` (some centres not stated) reads 0.609; that for `CC(C1CC1)C(O)(Cn1cncn1)c1ccc(Cl)cc1` (configuration not stated), 1.34.
The figure for `Oc1ccccc1-c1ccccc1` is 0.744.
The figure for `O=C(O)CNCP(=O)(O)O` is 1.13; for `CC1=NNC(=O)N(/N=C/c2cccnc2)C1` it is 1.3.
For the compound `CN(C)C(CSS(=O)(=O)O)CSS(=O)(=O)O`, the relative growth is 1.03.
The figure for `OC(Cn1cncn1)(c1ccc(F)cc1)c1ccccc1F` (configuration not stated) is 1.15.
The figure for `N#Cc1c[nH]cc1-c1cccc2c1OC(F)(F)O2` is 1.07; for `Fc1ccc([C@]2(Cn3cncn3)O[C@H]2c2ccccc2Cl)cc1` (racemic) it is 0.995; for `O=C1C2(Cl)C3(Cl)C4(Cl)C(Cl)(Cl)C5(Cl)C3(Cl)C1(Cl)C5(Cl)C24Cl` (configuration not stated) it is 0.621.
The figure for `COP(=S)(OC)Oc1nc(Cl)c(Cl)cc1Cl` is 0.447; for `CN/C(=N\[N+](=O)[O-])NCc1cnc(Cl)s1` it is 0.918.
